About 83,000 compounds went through this panel and 20% of them were active in at least one assay; those are over-represented in the sample as a whole.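 Method: cells in 96-well plates; compound added at one concentration; 48 h incubation; percent growth measured; values under 10 scored active.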 A number with no mark means an inactive call. The source made the active and inactive calls.

Some test systems named below: NCI-H23 lung; NCI-H226 lung; NCI-H322M lung; HOP-62 NSCLC; NCI-H460 lung; HOP-92 NSCLC; NCI-H522 lung; A549/ATCC NSCLC; 786-0 renal; COLO 205 colon; DU-145 prostate; K-562 leukemia; MALME-3M melanoma; MDA-MB-231 breast; RXF 393 renal; SF-268 CNS; SF-295 CNS; SF-539 CNS; UACC-257 melanoma; M14 melanoma.
Assay in all cases: NCI-60 one-dose screen, 48 h (100 = growth as untreated, 0 = no growth, -100 = all killed)
What all share (conditions): 10 µM unless noted

Take `Cc1ccc2oc(=O)cc(-c3nc4ccc([N+](=O)[O-])cc4[nH]3)c2c1`: the growth is 43.9% with NCI-H23 lung; 66.6% in the assay on NCI-H226 lung; 80.5% in the assay on NCI-H322M lung; 72% in the assay with HOP-62 NSCLC; 47.1% in the assay with NCI-H460 lung; 52.7% with HOP-92 NSCLC. In addition, the growth was 36% in the assay on NCI-H522 lung; 35.2% in the assay with A549/ATCC NSCLC; 40.6% in the assay with 786-0 renal; 67.8% with COLO 205 colon; 76.4% in the assay with DU-145 prostate; 48.7% with K-562 leukemia. The growth with MALME-3M melanoma was 62.9%; in the assay on MDA-MB-231 breast, 64.2%; with RXF 393 renal, 46.7%; in the assay with SF-268 CNS, 62.1%; in the assay on SF-295 CNS it was 49.3%; with SF-539 CNS it was 54%. For the same compound, the growth in the assay on UACC-257 melanoma is 62.2%; in the assay with M14 melanoma, 64.4%.

Take `COc1ccc(NC(=O)/C=C/c2ccc(NC(=O)N3CCCC3)cc2)cn1`: the growth in the assay with NCI-H23 lung is 105%; in the assay with NCI-H226 lung, 96.6%; in the assay with NCI-H322M lung, 106%; in the assay on HOP-62 NSCLC, 104%; with NCI-H460 lung, 105%; in the assay with HOP-92 NSCLC, 103%. In addition, the growth was 95.9% in the assay on NCI-H522 lung; 100% in the assay on A549/ATCC NSCLC; 109% with 786-0 renal; 112% with COLO 205 colon; 106% in the assay with DU-145 prostate; 99.4% with K-562 leukemia. Besides, the growth with MALME-3M melanoma was 96.8%; in the assay on MDA-MB-231 breast it was 97.5%; in the assay with RXF 393 renal it was 109%; with SF-268 CNS it was 101%; with SF-295 CNS, 99.8%; in the assay on SF-539 CNS, 97%. Further, the growth in the assay with UACC-257 melanoma and in the assay with M14 melanoma was 103% throughout.

For `COc1ccc(C(=O)/C=C/c2cn(-c3ccccc3)nc2-c2cccc(Nc3ccnc4cc(Cl)ccc34)c2)cc1`, the growth is 101% with NCI-H23 lung; 95.4% in the assay on NCI-H226 lung; 101% with NCI-H322M lung; 103% with HOP-62 NSCLC; 96.6% in the assay with NCI-H460 lung; 64.9% in the assay on HOP-92 NSCLC. Besides, the growth was 96.7% in the assay with NCI-H522 lung; 95.3% with A549/ATCC NSCLC; 99.5% in the assay on 786-0 renal; 102% in the assay on COLO 205 colon; 86.5% in the assay on DU-145 prostate; 85.9% in the assay with K-562 leukemia. Further, the growth is 57.4% in the assay with MALME-3M melanoma; 70.8% in the assay with MDA-MB-231 breast; 95.2% in the assay with RXF 393 renal; 89.3% with SF-268 CNS; 106% with SF-295 CNS; 103% with SF-539 CNS. Also, the results for the growth in the assay on UACC-257 melanoma and in the assay with M14 melanoma were 90.1% and 110%, respectively.

With `O=C(Nc1ccc(Oc2ccc(Nc3nc4ccccc4s3)cc2)cc1)Nc1ccc(Cl)c(C(F)(F)F)c1`, the growth is -20.2% (active) with NCI-H23 lung; 4.93% (active) with NCI-H226 lung; 25.7% in the assay with NCI-H322M lung; 17% in the assay with HOP-62 NSCLC; 1.39% (active) with NCI-H460 lung; -25% (active) with HOP-92 NSCLC. Moreover, the growth with NCI-H522 lung was -36.8% (active); in the assay on A549/ATCC NSCLC, 9.75% (active); with 786-0 renal, 1.24% (active); in the assay on COLO 205 colon it was -84% (active); with DU-145 prostate it was 9.51% (active); in the assay on K-562 leukemia, 6.86% (active). Moreover, the growth in the assay with MALME-3M melanoma was 2.78% (active); in the assay with MDA-MB-231 breast it was -65.5% (active); in the assay with RXF 393 renal it was 8.85% (active); in the assay on SF-268 CNS, 18.5%; in the assay with SF-295 CNS, 5.6% (active); in the assay with SF-539 CNS, 9.29% (active). Further, the values for the growth with UACC-257 melanoma and in the assay with M14 melanoma were -11.6% (active) and -4.56% (active), respectively.

As to `COc1ccc(C2CC(c3cccc(Nc4ccnc5cc(Cl)ccc45)c3)=NN2c2ccc(Cl)cc2)cc1` (stereo not given), the growth in the assay with NCI-H23 lung is 84.4%; with NCI-H226 lung, 83.6%; in the assay with NCI-H322M lung it was 72.4%; in the assay on HOP-62 NSCLC, 88.7%; in the assay with NCI-H460 lung, 47.6%; with HOP-92 NSCLC, 68.5%. The growth is 90.4% with NCI-H522 lung; 70.6% in the assay with A549/ATCC NSCLC; 74.4% with 786-0 renal; 73.9% in the assay on COLO 205 colon; 79.2% in the assay on DU-145 prostate; 12.8% in the assay on K-562 leukemia. For the same compound, the growth in the assay on MALME-3M melanoma was 74.6%; in the assay on MDA-MB-231 breast it was 75.5%; in the assay with RXF 393 renal, 105%; in the assay with SF-268 CNS, 55.1%; with SF-295 CNS, 30.7%; in the assay on SF-539 CNS, -31.5% (active). Moreover, the results for the growth in the assay with UACC-257 melanoma and with M14 melanoma were 70.7% and 28.3%, respectively.

Turning to `Nc1nonc1-c1nc2ccccc2n1Cc1ccc(F)cc1`, the growth was 70.6% with NCI-H23 lung; 69.3% in the assay on NCI-H226 lung; 69.8% with NCI-H322M lung; 56.7% in the assay with HOP-62 NSCLC; 49.3% with NCI-H460 lung; 65% in the assay with HOP-92 NSCLC. For the same compound, the growth in the assay on NCI-H522 lung was 4.81% (active); in the assay on A549/ATCC NSCLC it was 39.1%; in the assay on 786-0 renal it was 76.4%; in the assay with COLO 205 colon it was 42.8%; in the assay with DU-145 prostate, 80.7%; in the assay on K-562 leukemia, 10.6%. Moreover, the growth in the assay on MALME-3M melanoma was 46.2%; in the assay on MDA-MB-231 breast it was 60%; with RXF 393 renal, 37.8%; with SF-268 CNS, 66.3%; with SF-295 CNS, 68.5%; in the assay on SF-539 CNS, 49.9%. Further, the values for the growth with UACC-257 melanoma and in the assay with M14 melanoma were 75.4% and 28.2%, respectively.

Consider `Cc1nc2ccc(Nc3nc(N4CCOCC4)nc(N4CCN(C)CC4)n3)cc2n1Cc1ccccc1`, for which the growth with NCI-H23 lung is 92%; in the assay with NCI-H226 lung it was 95.8%; in the assay on NCI-H322M lung it was 76.1%; in the assay with HOP-62 NSCLC, 86.6%; in the assay with NCI-H460 lung it was 97.8%; with HOP-92 NSCLC it was 64.5%. For the same compound, the growth in the assay on NCI-H522 lung is 93.2%; in the assay on A549/ATCC NSCLC, 85.1%; with 786-0 renal, 72.8%; with COLO 205 colon, 73.2%; in the assay with DU-145 prostate it was 98.4%; in the assay with K-562 leukemia it was 29.3%. In addition, the growth in the assay with MALME-3M melanoma was 65.7%; with MDA-MB-231 breast, 68.5%; with RXF 393 renal it was 61.1%; in the assay on SF-268 CNS it was 68.8%; with SF-295 CNS, 90.1%; in the assay on SF-539 CNS, 76.5%. Moreover, the figures for the growth with UACC-257 melanoma and with M14 melanoma were 82.5% and 83.4%, respectively.

(Values after PubChem BioAssay (NCI).)
